Screening results (PubChem BioAssay)
In the library only some 10% were active in any assay of this set; here they are far more common.
3T3 cytotox: kills NIH 3T3 cells; NIH 3T3 viability, CellTiter-Glo ATP luminescence, 48-72 h; Potency, µM (series often up to 96.7 µM), for inactives: top-dose activity change, negative = cytotoxicity, hits mostly inhibitors; 4.3% of 94,000 active; AID 1345082; also: nearly all actives have a fitted effect of over 55% in size
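Cytotoxicity is measured as loss of cellular ATP: NIH 3T3 cells (400/well) are exposed to compound for 48 or 72 hr at 37 °C, then CellTiter-Glo luminescence is imaged after 10 min at room temperature.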
GPT2 inhibitor: inhibitors of human GPT2 alanine aminotransferase | Recombinant GPT2, coupled pyruvate oxidase/HRP Amplex Red fluorescence | Potency, µM (series often up to 57.7 µM), for the others: at the highest dose activity change, negative = inhibition, actives largely listed as inhibitors | 0.25% of 100,000 active; also: nearly all actives have a fitted effect of over 60% in size
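Fluorescence of coupled pyruvate oxidase/HRP/Amplex Red system (50uM Amplex, 30 min, dark) reports pyruvate formed by GPT2. Enzyme reaction: 10ng/uL GPT2, 2mM L-alanine, 250uM a-KG, 30 min room temperature, pH 7.5; 50uM AOA control.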
Luciferase inh: Photinus pyralis luciferase inhibition. purified P. pyralis luciferase, luminescence, biochemical. Potency, µM (highest dose often 115 µM), hits mostly inhibitors. 2.5% of 76,000 active; also: nearly all actives have a fitted effect of over 65% in size
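Inhibitors were tested against purified firefly luciferase in a biochemical, low-substrate format (both substrates at 10uM) and luminescence measured with a CCD imager.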
hNpr1 antagonist: antagonists of human natriuretic peptide receptor Npr1 | P16066 | HEK293 hNpr1 GloSensor cGMP, ANP-stimulated luminescence | Potency, µM (titrated, usually from 46.3 µM), for inactives: at the highest dose activity change, negative = inhibition, most hits filed as inhibitors | 1.6% of 76,000 active; calls by dose curve; also: nearly all actives have a fitted effect of over 60% in size
Target sequence (P16066 whole entry, looked up): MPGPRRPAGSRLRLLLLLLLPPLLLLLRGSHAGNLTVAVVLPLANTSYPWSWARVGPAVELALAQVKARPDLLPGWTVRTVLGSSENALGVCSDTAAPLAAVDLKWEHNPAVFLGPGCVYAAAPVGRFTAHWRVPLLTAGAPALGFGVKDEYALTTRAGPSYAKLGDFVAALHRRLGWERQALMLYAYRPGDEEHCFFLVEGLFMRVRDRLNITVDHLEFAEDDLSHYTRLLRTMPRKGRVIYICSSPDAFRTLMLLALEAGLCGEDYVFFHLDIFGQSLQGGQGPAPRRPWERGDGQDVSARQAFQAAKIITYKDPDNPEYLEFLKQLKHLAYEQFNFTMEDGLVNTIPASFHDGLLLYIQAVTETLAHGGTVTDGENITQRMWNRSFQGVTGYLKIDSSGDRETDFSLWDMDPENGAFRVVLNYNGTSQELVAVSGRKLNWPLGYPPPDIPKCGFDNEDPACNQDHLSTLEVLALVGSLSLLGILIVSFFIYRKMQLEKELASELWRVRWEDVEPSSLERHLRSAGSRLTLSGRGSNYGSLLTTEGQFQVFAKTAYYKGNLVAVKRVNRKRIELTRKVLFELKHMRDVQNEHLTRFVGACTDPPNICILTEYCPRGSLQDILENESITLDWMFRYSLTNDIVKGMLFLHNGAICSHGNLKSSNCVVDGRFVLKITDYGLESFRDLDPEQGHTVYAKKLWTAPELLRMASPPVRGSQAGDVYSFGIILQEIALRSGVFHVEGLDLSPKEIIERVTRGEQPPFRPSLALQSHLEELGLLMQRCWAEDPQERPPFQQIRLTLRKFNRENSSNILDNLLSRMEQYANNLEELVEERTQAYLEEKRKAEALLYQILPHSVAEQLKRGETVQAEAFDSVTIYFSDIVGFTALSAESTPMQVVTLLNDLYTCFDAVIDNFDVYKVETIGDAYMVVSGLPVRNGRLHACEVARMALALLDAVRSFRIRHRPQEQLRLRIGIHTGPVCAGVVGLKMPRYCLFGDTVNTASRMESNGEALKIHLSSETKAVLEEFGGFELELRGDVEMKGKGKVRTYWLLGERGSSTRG
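Compound pre-incubated 30 min at room temperature on GloSensor-loaded HEK293 cells stably carrying hNpr1 and the pGS-40F cGMP biosensor. Stimulation uses hNppA at 0.1 nM final; luminescence is taken at baseline and 20 min post-agonist.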
HEK293 tox: HEK 293 cell cytotoxicity; HEK 293 viability, ATP luminescence (CellTiter-Glo), 48-72 h; Potency, µM (series often up to 115 µM), for inactives: at the top dose activity change, negative = cytotoxicity, most hits filed as inhibitors; 6.6% of 94,000 active; AID 1345083; also: nearly all actives have a fitted effect of over 60% in size
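Cells seeded first (HEK 293, 250 cells/well), then compound added by pintool. Incubation ran 48 or 72 hr at 37 degree Celsius. CellTiter-Glo was added and luminescence imaged after 10 min at room temperature.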
Starred values were filed as active, the others as inactive; ! = not confirmed by another sample; [ ] = dose if it differs, or a comment. Unless noted, calls follow the shape of the dose curve; as a rule, active = well fitted curve in the direction sought with a large enough effect; inconclusive = small, poorly fitted or top-dose-only effect, or another doubt; inactive = no such curve, though single readings can be large; an effect the other way counts as inactive or inconclusive. % is scaled to controls: 0 for no effect and ±100 for the full control effect; potency is read from the fitted curve at half-maximal effect.

`Fc1ccccc1CN1CCOC[C@H]1c1ncc(-c2cccc(Cl)c2)[nH]1` gave 3T3 cytotox 79µM*, GPT2 inhibitor inactive, Luciferase inh inactive, hNpr1 antagonist -19%[70.6 µM] and HEK293 tox 79µM*.
For CN1CCN(c2ccc3ncc(Nc4ccc5c(c4)OCCO5)n3n2)CC1 the results were 3T3 cytotox inconclusive, GPT2 inhibitor -11%[88.5 µM], Luciferase inh inactive, hNpr1 antagonist -1%[70.6 µM] and HEK293 tox inconclusive.
O=C(C1CCCN1C(=O)c1ccc(Cl)nc1)N1CCC(N2CCCC2=O)CC1 (stereo not given) was read as 3T3 cytotox -1%, GPT2 inhibitor inactive and HEK293 tox 4%.
Cc1csc(NC(=O)c2nc3c(o2)CCN(Cc2ccccc2)CC3)n1 was read as 3T3 cytotox inconclusive, GPT2 inhibitor -25%[88.5 µM], Luciferase inh inconclusive, hNpr1 antagonist -30%[70.6 µM] and HEK293 tox 56µM*.
`NCCCCC(=O)N1CCOc2c(O)cc(-c3csc4ccccc34)cc2C1` gave 3T3 cytotox 40µM*, GPT2 inhibitor -6%, Luciferase inh inactive, hNpr1 antagonist -29% and HEK293 tox 32µM*.
`CC1(c2ccccc2)N(Cc2ccccc2C#N)C(=O)OC12CCN(C(=O)Cc1cccc(F)c1)CC2` (stereo not given) gave 3T3 cytotox -31%, GPT2 inhibitor 4%, Luciferase inh inactive, hNpr1 antagonist -2% and HEK293 tox inconclusive.
`CC(C)CNc1ccc2c(n1)C(C)(C(=O)NC1COC1)CN(Cc1ccccc1)C2` (stereo not given) gave 3T3 cytotox inconclusive, GPT2 inhibitor -12%[88.5 µM], Luciferase inh inactive, hNpr1 antagonist -11%[70.6 µM] and HEK293 tox inconclusive.
`COc1ccc(CCNC(=O)C2CCCN(Cc3cccc(-c4cccc(C)c4)c3)C2)cc1` (stereo not given) gave 3T3 cytotox inconclusive, GPT2 inhibitor 3% and HEK293 tox 22µM*.
For Cc1ccc(Nc2ccnc(N3CCC(NC(=O)c4ccc(Cl)cc4)CC3)n2)cc1 the results were 3T3 cytotox 32µM*, GPT2 inhibitor inactive and HEK293 tox 22µM*.
Screening COc1cccc(-c2cn3cc(C(=O)NCc4ccccc4)nc3s2)c1 returned 3T3 cytotox inconclusive, GPT2 inhibitor inactive and HEK293 tox inconclusive.
Cc1ccc(C2Cn3nnc(C(=O)N4CCN(C(=O)c5ccc(F)cc5)CC4)c3CO2)cc1 (stereo not given) was read as 3T3 cytotox -3%, GPT2 inhibitor inactive, Luciferase inh inactive, hNpr1 antagonist 2% and HEK293 tox -10%.
For COCc1ccc(C(=O)N2CCC(c3[nH]ncc3-c3ccccc3)CC2)o1 the results were 3T3 cytotox -22%, GPT2 inhibitor -5%, Luciferase inh inactive, hNpr1 antagonist -2% and HEK293 tox -3%.
For O=C(c1nccc2ccccc12)N1CCc2c(nc(-c3ccc(F)cc3)[nH]c2=O)C1 the results were 3T3 cytotox 14µM*, GPT2 inhibitor inactive, Luciferase inh inactive, hNpr1 antagonist -12% and HEK293 tox inconclusive.
Screening COc1cccc(-c2cn3cc(C(=O)NCC(F)(F)F)nc3s2)c1 returned 3T3 cytotox inconclusive, GPT2 inhibitor inactive and HEK293 tox inconclusive.
`COc1ccc(-c2ccc3c(n2)CN(Cc2ccccc2)C(=O)CO3)cc1F` gave 3T3 cytotox 79µM*, GPT2 inhibitor -16%[88.5 µM], Luciferase inh inactive, hNpr1 antagonist -17%[70.6 µM] and HEK293 tox 79µM*.
COc1cccc(N2CC(C(=O)NCCc3ccc(Cl)cc3)NC2=O)c1 (stereo not given) was read as 3T3 cytotox inconclusive, GPT2 inhibitor inactive, Luciferase inh inactive, hNpr1 antagonist 10% and HEK293 tox -24%.
COc1ccc(-c2cc3c(=O)n(CCNC(=O)c4cc(F)cc(F)c4)ccn3n2)cc1 was read as 3T3 cytotox inconclusive, GPT2 inhibitor -11%, Luciferase inh 2µM*, hNpr1 antagonist -19% and HEK293 tox inconclusive.
`Cc1cccc(OCCc2noc(C3CCCN3C(=O)c3n[nH]c(=O)c4ccccc34)n2)c1` (stereo not given) gave 3T3 cytotox inconclusive, GPT2 inhibitor -3%, Luciferase inh inactive, hNpr1 antagonist -2% and HEK293 tox 40µM*.
`O=C(NCCc1cnc[nH]1)c1ccc(-c2ncc3cnc(-c4ccccc4)cn23)cc1` gave GPT2 inhibitor -8%[88.5 µM].
Cc1ccc2nc(C3CCCN(CC4CCCC4)C3)[nH]c(=O)c2c1 (stereo not given) was read as 3T3 cytotox inconclusive, GPT2 inhibitor 4%[88.5 µM], Luciferase inh inactive, hNpr1 antagonist -29%[70.6 µM] and HEK293 tox 71µM*!.
`O=S(=O)(Nc1ccccn1)c1ccc(N=Cc2c(O)[nH]c3ccc4ncsc4c23)cc1` gave GPT2 inhibitor inactive[11.5 µM].
`Cc1ccc(C(=O)N2CCC(n3cnnc3-c3ccccc3)CC2)s1` gave 3T3 cytotox -5%, GPT2 inhibitor -6% and HEK293 tox -13%.
For COc1ccccc1-c1cc(N2CCOCC2=O)c2cncn2c1 the results were 3T3 cytotox 100µM*, GPT2 inhibitor inconclusive, Luciferase inh inactive, hNpr1 antagonist -9%[70.6 µM] and HEK293 tox -43%[172 µM].
CCNC(=O)C1CCN(C(=O)c2ccc3nc(-c4ccccc4)cn3c2)C1 (stereo not given) was read as 3T3 cytotox inactive, GPT2 inhibitor 2%, Luciferase inh 35µM*, hNpr1 antagonist -1% and HEK293 tox -2%.
CCC(=O)NC[C@@H]1CC[C@H]2C[C@@H]1C2(C)C was read as 3T3 cytotox -27%[174 µM], GPT2 inhibitor inactive, Luciferase inh inactive, hNpr1 antagonist 6%[70.6 µM] and HEK293 tox -11%[230 µM].
For O=C(c1ccnc(-c2ccncc2)c1)N1CCCC1 the results were 3T3 cytotox -3%, GPT2 inhibitor 2%, Luciferase inh inactive, hNpr1 antagonist -6% and HEK293 tox 1%.
`CCCCn1c(=O)c(C(=O)NCC(F)(F)F)nc2cccnc21` gave 3T3 cytotox -14%[138 µM], GPT2 inhibitor inactive and HEK293 tox 3%[172 µM].
For O=C(O)Cn1ccc2cc(OCC3CCN(C(=O)Cc4ccccc4)CC3)cnc21 the results were 3T3 cytotox 100µM*, GPT2 inhibitor -4%[88.5 µM], Luciferase inh inactive, hNpr1 antagonist -1%[70.6 µM] and HEK293 tox -13%[172 µM].
`CCNc1ncnc2sc3c(c12)CCN(Cc1ccc[nH]1)C3` gave 3T3 cytotox 40µM*, GPT2 inhibitor 4%, Luciferase inh inactive, hNpr1 antagonist -9% and HEK293 tox inconclusive.
For COc1cccc(C(=O)N2CCC(n3cc(-c4nc(-c5ccccc5)no4)nn3)C2)c1 (stereo not given) the results were 3T3 cytotox inconclusive, GPT2 inhibitor inactive, Luciferase inh inconclusive, hNpr1 antagonist 11µM* and HEK293 tox inconclusive.
COc1ccccc1-c1cc2c(ccn2Cc2ccncc2)c(N2CCOCC2)n1 was read as 3T3 cytotox inconclusive, GPT2 inhibitor -15%[88.5 µM], Luciferase inh inactive, hNpr1 antagonist -16%[70.6 µM] and HEK293 tox inconclusive.
